In PubChem BioAssay (NCI):
This is part of a sample that, as a whole, favours compounds with a hit. Of some 83,000 tested, about 20% had one in any assay.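 48-hour exposure, single concentration, 96-well plates; percent growth endpoint where 0 means no net growth. Active: below 10.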 Unmarked numbers belong to inactive results. Activity calls are given as the source filed them.

Experiments:
Experiment in all cases: NCI-60 one-dose screen, 48 h (100 = growth as untreated, 0 = no growth, -100 = all killed)
Settings in all cases: 10 µM unless noted
[1] = tested on: SK-MEL-2 melanoma
[2] = tested on: EKVX NSCLC
[3] = tested on: SN12C renal
[4] = tested on: UO-31 renal
[5] = tested on: TK-10 renal
[6] = tested on: ACHN renal
[7] = tested on: CAKI-1 renal
[8] = tested on: CCRF-CEM leukemia
[9] = tested on: SR leukemia
[10] = tested on: RPMI-8226 leukemia
[11] = tested on: OVCAR-8 ovarian
[12] = tested on: OVCAR-5 ovarian
[13] = tested on: OVCAR-4 ovarian
[14] = tested on: IGROV1 ovarian
[15] = tested on: OVCAR-3 ovarian
[16] = tested on: HS 578T breast
[17] = tested on: NCI/ADR-RES ovarian
[18] = tested on: MOLT-4 leukemia
[19] = tested on: SK-OV-3 ovarian

Compound | growth [1] | growth [2] | growth [3] | growth [4] | growth [5] | growth [6] | growth [7] | growth [8] [%] | growth [9] | growth [10] | growth [11] | growth [12] | growth [13] [%] | growth [14] | growth [15] | growth [16] | growth [17] | growth [18] [%] | growth [19] [%]
CC(=O)N1N=C(c2cccc(Nc3ccncc3)c2)CC1c1ccc2c(c1)OCO2 (stereo not drawn) | 99.9% | 63% | 81% | 84.5% | 98.1% | 101% | 81.8% | 81.2 | 31.5% | 78.3% | 91.4% | 94.1% | 90.3 | 91.9% | 96% | 80% | 97.2% |  | 
Cn1/c(=N/NC(N)=S)ccc2ccccc21 | 117% | 78.1% | 91.3% | 62.7% | 113% | 95.2% | 95.7% | 63.9 |  | 78.2% | 74.6% | 99% | 93.3 | 44.7% | 44.1% | 103% | 77% | 48.5 | 107
NC(=S)N/N=C(/c1ccccc1)c1ccccc1N | 103% | 66.1% | 85% | 62.8% | 103% | 90.6% | 80.9% | 60.2 |  | 72.6% | 64.7% | 94.8% | 78.5 | 40.1% | 50.7% | 97.2% | 74.2% | 52.7 | 108
CCNC(=O)c1[nH]cc(-c2ccc(OC)cc2)c1-c1cc(OC)cc(OC)c1 | 98.6% | 89.8% | 85.4% | 77.4% | 115% | 67.3% | 59.9% |  | 92.6% | 87.7% | 93.4% | 99.6% | 81.4 | 80.3% | 83.5% | 87.1% | 86.9% | 94.5 | 145
O=S(=O)(NCCCNc1nccc(-c2c(-c3cccc(O)c3)nc3occn23)n1)c1ccc(F)cc1 | 50.6% | 101% | 74.9% | 92.1% | 116% | 79.1% | 72.2% | 89 | 76.6% | 77% | 79% | 128% | 110 | 76.2% | 96.8% | 82.3% | 105% |  | 71.1
CNC(=O)Nc1ccc(-c2nc(N3CCOCC3)nc3c2cnn3C2CCOCC2)cc1 | -23.8% (active) | -24.3% (active) | 7.06% (active) | -23.5% (active) | -38% (active) | 4.27% (active) | -19.3% (active) | 23.8 |  | 8.13% (active) | 0.163% (active) | 1.59% (active) |  | -27.6% (active) | 1.45% (active) | -24.9% (active) | 4.44% (active) | 11.9 | 
CCCN=C(N)c1ccc(NC(=O)c2ccc(C(=O)Nc3ccc(C(N)=NCCC)cc3)cc2)cc1 | 97.2% | 96.1% | 93.1% | 79.8% | 99% | 91.8% | 95% | 108 |  | 90.6% | 95.7% |  | 99.7 | 96.6% | 102% | 102% | 98.4% | 78.2 | 95.6
C=C(C)[C@@H]1CC[C@]2(C(=O)N3CCN(C)CC3)CC[C@]3(C)[C@H](CC[C@@H]4[C@@]5(C)CCC(=O)C(C)(C)[C@@H]5CC[C@]43C)[C@@H]12 | 92.1% | 96.3% | 75.7% | 66.7% | 102% | 77.4% | 93.5% |  | -12.1% (active) | 78.1% | 87.1% | 92.5% |  | 89.2% | 74% | 95.3% | 74.6% | 51.6 | 
C=C(C)[C@@H]1CC[C@]2(C(=O)NCC(=O)OC)CC[C@]3(C)[C@H](CC[C@@H]4[C@@]5(C)Cc6c([nH]c7ccccc67)C(C)(C)[C@@H]5CC[C@]43C)[C@@H]12 | 78.2% | 71.5% | 70.9% | 65.1% | 89.3% | 60.5% | 58.6% | 57.2 | 47% | 53.2% | 85.4% | 100% | 66.5 | 85.1% | 64.6% | 95% | 91% |  | 84.5
CC(C)Cc1ccc(C(C)C(=O)NCc2c[nH]c3ccc(Cl)cc23)cc1 (stereo not drawn) | 92% | 85.9% | 94% | 65.4% | 107% | 86.6% | 81.7% | 73.8 | 80.5% | 78.5% | 93.4% | 98.9% | 88 | 86.9% | 95.5% | 82.8% | 92.5% |  | 98.9
COc1ccc(C2CC(n3nnnc3-c3ccccc3)=NN2)cc1 (stereo not drawn) | 69.3% | 66.2% | 78.1% | 35.3% | 82.6% | 42.1% | 8.64% (active) | 39.6 |  | 62.5% | 61.6% | 66.4% |  | 64.8% | 75.1% | 99% |  | 50.3 | 
CS(=O)(=O)OCCN(CCOS(C)(=O)=O)c1ccc(/C=N/Nc2ccc([N+](=O)[O-])cc2[N+](=O)[O-])cc1 | 118% | 81.7% | 77.6% | 88.9% | 112% | 84.6% | 70.4% | 55.5 |  | 82.3% | 76.4% | 97.8% | 93.1 | 72% | 107% |  | 73% | 88.4 | 101
CN1C(=O)N(C)C2NC(N/N=C/c3ccccc3)=NC21 (stereo not drawn) | 108% | 98.7% | 98.5% | 92.7% | 100% | 102% | 88.8% |  | 117% | 138% | 102% | 98.3% | 103 | 102% | 106% | 94.7% | 104% | 103 | 115
COc1cccc(-c2nc3occn3c2-c2ccnc(NCCCNS(=O)(=O)c3cccc(F)c3)n2)c1 | 90.2% | 79.8% | 87.7% | 69.8% | 131% | 84.5% | 78.2% | 81.3 | 107% | 68.1% | 72.2% | 135% | 71.9 | 89% | 88.1% | 92.6% | 85.8% |  | 86.3
CC1(C)NCCC[C@]2(C)[C@H]3CC=C4[C@@H]5C[C@@](C)(CO)CC[C@]5(C)CC[C@@]4(C)[C@]3(C)CC[C@@H]12 | 48.4% | 86.5% | 62.1% | 69.3% | 63.3% | 54.3% | 76.7% |  | -1.3% (active) | 20.1% | 83.4% | 83.3% | 60.8 | 56.7% | 72.4% | 52.7% | 74.2% | 33.8 | 
[O-][n+]1ccccc1CCN(O)CCc1cccc[n+]1[O-] | 92.9% | 99.4% | 105% | 75.5% | 104% | 95.8% | 94.7% | 99.5 |  | 102% | 101% | 97.7% | 107 | 106% | 106% | 94.5% | 99.8% | 98 | 101
COc1ccc(OC)c(/C=C/[C@H]2O[C@@H](C)[C@H](O)[C@@H]2O)c1 | 91.2% | 107% | 106% | 91.5% | 95.7% | 106% | 96.9% | 98.3 |  | 95.3% | 109% | 112% |  | 105% | 125% | 111% | 108% | 93.2 | 
